Results on eight compounds are retold here after PubChem BioAssay (NCI).

Compounds without any hit were thinned out: in the full panel of roughly 83,000, 20% have a hit.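 Cell lines were cultured in 96-well plates, exposed to a single compound concentration, and assessed for percent growth 48 hours later.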 Values without a mark were called inactive. The source made the active and inactive calls. Rule for the calls: active = growth percent below 10; inactive = the rest.

Test systems include SK-MEL-2 melanoma; EKVX NSCLC; SN12C renal; UO-31 renal; ACHN renal; A498 renal; CCRF-CEM leukemia; MOLT-4 leukemia; SR leukemia; RPMI-8226 leukemia; OVCAR-8 ovarian; OVCAR-5 ovarian; OVCAR-4 ovarian; SK-OV-3 ovarian; IGROV1 ovarian; OVCAR-3 ovarian; HS 578T breast; NCI/ADR-RES ovarian.
Common to all, as to assay: NCI-60 one-dose screen, 48 h (100 = growth as untreated, 0 = no growth, -100 = all killed)
Holding throughout (conditions): 10 µM unless noted

Consider `CS(=O)(=O)Nc1cccc(-c2ccc3ncnc(Nc4cncc(Cl)c4)c3c2)c1`, for which the growth in the test with SK-MEL-2 melanoma is 2.44% (active); in the test with EKVX NSCLC it was 10.8%; in the test with SN12C renal it was 52.5%; with UO-31 renal it was 30.3%; with ACHN renal it was 25.6%; with A498 renal, -34.1% (active). Also, the growth with CCRF-CEM leukemia was 17.1%; in the test on MOLT-4 leukemia it was 0.601% (active); with SR leukemia, -10.5% (active); in the test with RPMI-8226 leukemia, -8.07% (active); in the test with OVCAR-8 ovarian, 38.7%; with OVCAR-5 ovarian, 56.7%. Besides, the growth in the test on OVCAR-4 ovarian is 50.9%; in the test on SK-OV-3 ovarian, -7.86% (active); with IGROV1 ovarian, -13.8% (active); with OVCAR-3 ovarian, 31.9%; in the test on HS 578T breast, -2.64% (active); in the test with NCI/ADR-RES ovarian, 79.7%.
Regarding `Nc1ncnc2c1c(-c1ccc(Oc3ccccc3)cc1)nn2C[C@@H]1SSC[C@H]1O`, the growth with SK-MEL-2 melanoma was -14.4% (active); in the test with EKVX NSCLC it was 33.2%; in the test on SN12C renal, 23.3%; with UO-31 renal, 0.587% (active); with ACHN renal, 11.6%; with A498 renal, -5.51% (active). Moreover, the growth in the test on CCRF-CEM leukemia is 32.9%; with MOLT-4 leukemia, 0.449% (active); in the test on SR leukemia, 4.41% (active); in the test with RPMI-8226 leukemia, 50.9%; in the test with OVCAR-8 ovarian, 33.3%; in the test on OVCAR-5 ovarian, 80.8%. For the same compound, the growth is 50.2% in the test with OVCAR-4 ovarian; -8.06% (active) in the test on SK-OV-3 ovarian; -10.3% (active) with IGROV1 ovarian; 18.3% with OVCAR-3 ovarian; 16.9% in the test with HS 578T breast; 48.3% with NCI/ADR-RES ovarian.
In the case of `COc1ccc(C(=O)NC(=O)Nc2ccc3c(c2)NC(=O)/C3=C\c2[nH]c(C)c(C(=O)O)c2C)cc1`, the growth with SK-MEL-2 melanoma was 93.8%; with EKVX NSCLC it was 81.7%; in the test on SN12C renal, 73%; with UO-31 renal, 80.4%; in the test on ACHN renal it was 52.6%; in the test with A498 renal, 95.9%. Besides, the growth in the test with CCRF-CEM leukemia is 64%; in the test on MOLT-4 leukemia, 25.2%; in the test with SR leukemia it was 34.3%; in the test on OVCAR-8 ovarian, 39.9%; with OVCAR-5 ovarian, 121%; in the test on OVCAR-4 ovarian, 93%. Moreover, the growth is 118% in the test on SK-OV-3 ovarian; 75.4% with IGROV1 ovarian; 52.7% with OVCAR-3 ovarian; 46.8% in the test with HS 578T breast; 99.1% in the test on NCI/ADR-RES ovarian.
Consider `COc1ccccc1N1CCN(CCCOc2ccc(OCCCN3CCN(c4ccccc4OC)CC3)c(C(=O)c3cc(OC)c(OC)c(OC)c3)c2)CC1`, for which the growth in the test on SK-MEL-2 melanoma was 97.2%; in the test on EKVX NSCLC, 88.8%; with SN12C renal, 110%; with UO-31 renal, 102%; in the test on ACHN renal it was 157%; in the test on A498 renal, 122%. The growth with MOLT-4 leukemia was 98.1%; in the test with SR leukemia, 99.7%; with RPMI-8226 leukemia it was 155%; in the test on OVCAR-8 ovarian it was 105%; with OVCAR-5 ovarian, 109%; in the test with OVCAR-4 ovarian it was 109%. The growth with SK-OV-3 ovarian was 100%; in the test on IGROV1 ovarian it was 122%; in the test with HS 578T breast it was 106%.
Turning to `COc1ccc(CNc2nc3ccccc3c3c(=O)c4ccccc4sc23)cc1OC`, the growth is 102% in the test with SK-MEL-2 melanoma; 84.3% with EKVX NSCLC; 82.5% in the test with SN12C renal; 85% in the test on UO-31 renal; 40.2% with ACHN renal; 64.2% with A498 renal. Besides, the growth was 84.8% with CCRF-CEM leukemia; 86.6% in the test with MOLT-4 leukemia; 65.3% with SR leukemia; 87.3% in the test with RPMI-8226 leukemia; 64.8% in the test with OVCAR-8 ovarian; 97.2% in the test with OVCAR-5 ovarian. In addition, the growth in the test with OVCAR-4 ovarian was 62.1%; with SK-OV-3 ovarian it was 81.9%; in the test with IGROV1 ovarian it was 80.6%; in the test with OVCAR-3 ovarian it was 82.6%; in the test with HS 578T breast, 65.8%; with NCI/ADR-RES ovarian, 74.3%.
On to `CCc1ccc(C2=C/C(=C/c3ccc(Cl)cc3)C(=O)N2CCc2ccc(S(N)(=O)=O)cc2)cc1`, for which the growth with SK-MEL-2 melanoma was -12.5% (active); in the test with EKVX NSCLC, 29.7%; in the test with SN12C renal it was 29%; in the test on UO-31 renal, 16.5%; in the test with ACHN renal, 14.9%; in the test on A498 renal, 33.1%. In addition, the growth is 15% in the test on CCRF-CEM leukemia; -1.62% (active) with MOLT-4 leukemia; 6.7% (active) with SR leukemia; 18.9% in the test on RPMI-8226 leukemia; 21.5% in the test with OVCAR-8 ovarian; 47.2% in the test with OVCAR-5 ovarian. The growth with OVCAR-4 ovarian was 32.1%; in the test with SK-OV-3 ovarian, 46%; with IGROV1 ovarian, 27.7%; with HS 578T breast, 62.6%; in the test with NCI/ADR-RES ovarian, 51.8%.
In the case of `COc1ccc(C(=O)NC(=O)Nc2ccc3c(c2)NC(=O)/C3=C\c2[nH]c(C)c(CCC(=O)O)c2C)c(F)c1`, the growth was -0.585% (active) in the test on SK-MEL-2 melanoma; 73.1% in the test on EKVX NSCLC; 39.7% in the test on SN12C renal; 55.6% in the test on UO-31 renal; 67% in the test with ACHN renal; -0.45% (active) in the test with A498 renal. Besides, the growth is 12.2% in the test with CCRF-CEM leukemia; 54.6% in the test on MOLT-4 leukemia; 18.8% in the test on SR leukemia; 13% in the test on RPMI-8226 leukemia; 8.62% (active) in the test on OVCAR-8 ovarian; 64.4% in the test on OVCAR-5 ovarian. Moreover, the growth in the test on OVCAR-4 ovarian is 77%; in the test with SK-OV-3 ovarian it was 56.6%; in the test with IGROV1 ovarian, 43%; in the test with OVCAR-3 ovarian it was 23.4%; in the test on HS 578T breast, -5.02% (active); in the test with NCI/ADR-RES ovarian it was 88.7%.
As to `CC(C)[C@@H]1NC(=O)[C@]2(C)CSC(=N2)c2ccnc(c2)CNC(=O)C[C@@H](/C=C/CCS)OC1=O`, the growth in the test on SK-MEL-2 melanoma was -28.2% (active); in the test on EKVX NSCLC, 31.4%; with SN12C renal it was 27.8%; in the test with UO-31 renal it was 12%; with ACHN renal it was 6.6% (active); with A498 renal, -77% (active). Also, the growth with CCRF-CEM leukemia is 16%; with MOLT-4 leukemia it was 8.13% (active); with SR leukemia, 7.26% (active); with RPMI-8226 leukemia it was -18.5% (active); with OVCAR-8 ovarian, -3.79% (active); in the test on OVCAR-5 ovarian, 18.2%. Also, the growth is 27.3% in the test on OVCAR-4 ovarian; -7.53% (active) in the test with SK-OV-3 ovarian; 0.54% (active) in the test with IGROV1 ovarian; -6.18% (active) in the test on OVCAR-3 ovarian; 9.92% (active) with HS 578T breast; 29.8% with NCI/ADR-RES ovarian.
